# In the library only some 19% were active in any assay of this set; here they are far more common.
# TDP1 cell noCPT: qHTS for Inhibitors of human tyrosyl-DNA phosphodiesterase 1 (TDP1): qHTS in cells in absence of CPT. DT40 Tdp1-/- hTDP1 cells, no CPT, ATP luminescence, 48 h. Potency, µM (series often up to 46.2 µM), inactives show at the highest dose activity change, negative = growth inhibition, hits mostly inhibitors. 420,000 compounds, 15% hits; note: nearly all actives have a fitted effect of over 55% in size
#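 Readout: luminescence from CellTiter-Glo after 30 min in the dark at RT. Cells: DT40 Tdp1-/- with stable hTDP1, 400/well. Exposure: compounds alone, ≥48 hr, 37 °C.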
# KB-V1 cytotox: qHTS assay for MDR1-selective chemotherapeutics: Primary screen using the drug-selected MDR subline cells KB-V1 | KB-V1 MDR cells viability, CellTiter-Glo, 72 h | Potency, µM (top dose mostly 46.1 µM), usual class: cytotoxic | 400,000 compounds, 3.4% hits | AID 1347076, 2019; note: nearly all actives have a fitted effect of over 60% in size
#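 Luminescent ATP read-out (CellTiter-Glo, 10 min) measures survival of drug-selected KB-V1 MDR cells after 72 h, 37 degrees C compound exposure. Medium: phenol-red-free DMEM, 10% FBS. Values from fitted concentration-response curves.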
# DT40 TDP1 CPT: qHTS for Inhibitors of human tyrosyl-DNA phosphodiesterase 1 (TDP1): qHTS in cells in presence of CPT; chicken DT40 Tdp1-/-;hTDP1 cells + 20 nM CPT, ATP luminescence, 48 h; Potency, µM (highest dose often 46.2 µM), inactives show top-dose activity change, negative = growth inhibition, most hits filed as inhibitors; 420,000 compounds, 12% hits; AID 686979, 2013; note: nearly all actives have a fitted effect of over 55% in size
#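 Chicken DT40 Tdp1-/- cells stably complemented with human TDP1 were seeded at 400 cells/well in medium containing 20 nM camptothecin, exposed to pin-transferred compounds, and grown at 37 °C for at least 48 hr. Viability was read as ATP luminescence.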
# HT1080-NT tox: qHTS for induction of synthetic lethality in tumor cells producing 2HG: qHTS for the HT-1080-NT fibrosarcoma cell line | HT-1080-NT fibrosarcoma viability, CellTiter-Glo ATP luminescence, 48 h | Potency, µM (top dose mostly 46.1 µM), for inactives: at the highest dose activity, negative = less viability, actives largely listed as cytotoxic | 360,000 compounds, 1.6% hits | AID 686970, 2013;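 note: NT is the 2HG producing partner of a matched IDH1 knockdown line; 0% = DMSO-treated cells and -100% = media-only wells without cells; nearly all actives have a fitted effect of over 55% in size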
#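 Fibrosarcoma NT cells, 750 per well in 5% FBS RPMI, were exposed to compound for 48 hours. Viability: CellTiter-Glo luminescence.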
# HT1080 IDH1KD tx: qHTS for induction of synthetic lethality in tumor cells producing 2HG: qHTS for the HT-1080-IDH1KD cell line. HT-1080 IDH1 knockdown viability, ATP luminescence, 48 h. AID 686971, 2013. Potency, µM (titrated, usually from 46.1 µM), for inactives: at the top dose activity, negative = toxicity, most hits filed as cytotoxic. 360,000 compounds, 2% hits;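 note: 0% = DMSO wells and -100% = cell-free medium wells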
#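 IDH1KD HT-1080 cells, 750/well, RPMI + 5% FBS; compound pinned after 2 h settling; 48 h, 37 °C; CellTiter-Glo luminescence; % activity normalised to DMSO and no-cell wells; curves fitted, classed by r2 and efficacy.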
# KB-3-1 cytotox: qHTS assay for MDR1-selective chemotherapeutics: Primary screen using the parental adenocarcinoma cell KB-3-1 | KB-3-1 viability, CellTiter-Glo ATP luminescence, 72 h | 400,000 compounds, 1.4% hits | Potency, µM (series often up to 46.1 µM), hits mostly cytotoxic; note: nearly all actives have a fitted effect of over 60% in size
#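 Luminescent ATP read-out (CellTiter-Glo) measures survival of drug-naive KB-3-1 cells after 72 h compound exposure at 37 °C. Titration series was screened from lowest to highest concentration, with DMSO vehicle plates as background controls.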
# The depositor's hits bear a star; i = inactive; ? = inconclusive; . = not tested or not shown; [ ] = another dose, or the depositor's remark. Calls come from the whole dose curve; as a rule, active = well fitted curve in the direction sought with a large enough effect; inconclusive = small, poorly fitted or top-dose-only effect, or another doubt; inactive = no such curve, though single readings can be large; an effect the other way counts as inactive or inconclusive. Unless noted, % is set by controls: 0 for no effect and ±100 for the full control effect; potency is the fitted concentration of half-maximal effect.
SMILES,TDP1 cell noCPT,KB-V1 cytotox,DT40 TDP1 CPT,HT1080-NT tox,HT1080 IDH1KD tx,KB-3-1 cytotox
COc1cccc(CNC(=O)CN2C(=O)CCSc3ccc(S(=O)(=O)N4CCCC4)cc32)c1,13%,i,-1%,-7%,4%,i
CCCn1c(CN2CCN(C(=O)OCC)CC2)nc2c1c(=O)n(C)c(=O)n2C,5.2µM*,i,8.2µM*,12%,2%,i
CC1CCCN(C(=O)c2ccc(Cl)c(S(=O)(=O)N3CCCCCC3)c2)C1 (stereo not given),18µM*,i,?,-12%,?,i
COc1cc(NC(=S)NC(C)(C)C)c(OC)cc1Cl,-17%,i,?,-1%,5%,i
O=C(Cc1cccc2ccccc12)Nc1nc(-c2cccc([N+](=O)[O-])c2)cs1,?,i,?,-21%,?,i
Cc1cccc(C)c1OCC(O)CN(Cc1ccccc1O)C1CCCCC1 (stereo not given),10µM*,?,16µM*,9.2µM*,?,?
COC(=O)c1cccc(Nc2nc(-c3ccncc3)nc3ccccc23)c1,?,i,?,-1%,6%,i
CS(=O)(=O)Nc1ccc(C(=O)NCCSCc2c(F)cccc2Cl)cc1,?,i,2%,-10%,0%,i
NC(=S)NN=C1CCCCCCCC1,?,i,2.3µM*,-2%,-1%,18µM*
CCc1ccc(C2C3=C(CC(C)(C)CC3=O)OC3=C2C(=O)CC(C)(C)C3)cc1,23µM*,?,?,3%,1%,i
CCC(=O)NCc1nc2ccccc2n1Cc1ccccc1F,-10%,23µM*,?,2%,-5%,i
O=C(CCc1nc(-c2ccccc2Cl)no1)NC1CCCCC1,21µM*,i,?,-4%,-13%,i
CCn1c(SC)nnc1C1CCCN(CC(=O)Nc2ccccc2N2CCOCC2)C1 (stereo not given),-14%,i,1%,14%,16%,i
NNC(=O)c1[nH]c2ccc([N+](=O)[O-])cc2c1-c1ccccc1,23µM*,i,21µM*,?,3.7µM*,?
CCc1cccc(NC(=O)Cn2c(=O)n3nc(-c4cccc(F)c4)nc3c3ccccc32)c1,4.6µM*,i,3.7µM*,.,.,i
COCCCNC(=O)Cn1c(=O)n(CCCCCC(=O)NCc2ccc3c(c2)OCO3)c(=O)c2sccc21,0%,i,2%,-2%,6%,i
Cc1cccc([C@@H]2[C@@H]3C(=O)N(Cc4ccccc4)C(=O)[C@@H]3[C@]3(Cc4ccccc4)C(=O)N(c4ccc(C(F)(F)F)cc4)C(=O)N23)c1,16µM*,i,18µM*,3%,3%,i
OC(c1ccccc1)(c1nc(/C=C/c2ccc(C(F)(F)F)cc2)cs1)C(F)(F)F (stereo not given),23µM*,i,?,?,?,i
Cc1c(C(=O)NCc2cccs2)sc(=O)n1Cc1ccc(S(=O)(=O)N(C)C)cc1,23µM*,?,?,-2%,-13%,?
Cc1sc2ncn(CC(=O)NCCCC(=O)N3CCCCC3)c(=O)c2c1C,-1%,i,?,-6%,-7%,i
CC(=O)Oc1cc(C(=O)OCC(=O)N2CCc3ccccc3C2)cc(OC(C)=O)c1OC(C)=O,5.2µM*,i,4.1µM*,-4%,-30%,i
COc1ccc(C2C(=O)N(C3CCCCCC3)CC(=O)N2CCC2=CCCCC2)cc1 (stereo not given),15µM*,.,23µM*,.,.,.
COc1cccc(C(=O)CN(C(=O)c2ccc(Cl)c(Cl)c2)N2C(=O)C3CCCCC3C2=O)c1 (stereo not given),3%,i,-21%,9%,26%,i
COc1ccc(NC(=O)C(C)n2nc(C)c3c(C)n(-c4ccccc4)nc3c2=O)cc1Cl (stereo not given),?,i,-28%,.,.,i
Cc1ccc(OCc2ccc(C(=O)Nc3cc(C)on3)o2)c([N+](=O)[O-])c1,-21%,i,?,?,?,i
SMILES,TDP1 cell noCPT,KB-V1 cytotox,DT40 TDP1 CPT,HT1080-NT tox,HT1080 IDH1KD tx,KB-3-1 cytotox
C=CCN(c1ccc(C(=O)Nc2ccc(C)c(C)c2)cc1)S(C)(=O)=O,?,21µM*,-24%,-1%,-4%,i
CCOC(=O)C1CCN(Cc2nc3ccccc3c(=O)n2-c2ccc(F)cc2)CC1,?,4.1µM*,?,-3%,-1%,i
COC(=O)Cc1ccc(NC(=S)N2CCN(c3cccc(O)c3)CC2)cc1,13µM*,i,16µM*,0%,-7%,i
CSc1ccccc1NC(=O)CN(C)C(=O)Cc1c(F)cccc1Cl,-27%,i,1%,1%,12%,i
O=C1OC(CN2CCOCC2)CN1N=Cc1ccc([N+](=O)[O-])o1 (stereo not given),?,?,15µM*,-26%,?,i
Cc1ccc(C(=O)C(OC(=O)CN2C(=O)c3ccccc3C2=O)c2ccccc2)cc1C (stereo not given),-8%,i,-5%,4%,-2%,i
O=C(NCC(=O)N1CCOCC1)c1ccc(Cl)cc1,3%,i,-2%,12%,13%,i
Cc1cnc(-n2ncc(C(=O)NCC3COCCO3)c2C2CC2)nc1-c1cccs1 (stereo not given),-13%,.,-7%,.,.,.
CC(O)(c1ccc(F)c(F)c1)c1nc(/C=C/c2ccc(C(F)(F)F)cc2)cs1 (stereo not given),?,i,?,?,?,i
Cc1ccnc(OC(C(=O)O)C(OCc2ccccc2)(c2ccccc2)c2ccc(C(F)(F)F)cc2)n1 (stereo not given),?,i,21µM*,-15%,-22%,i
Cc1cccc(OCC(=O)Nc2ccc(N3CCN(C(=O)c4ccco4)CC3)cc2)c1,21µM*,?,18µM*,?,?,?
CN(C)C(=O)CCCCCCCCC(=O)N(C)C,4%,i,11%,5%,7%,i

# Screens deposited in PubChem BioAssay by National Center for Advancing Translational Sciences (NCATS).
